SMILES strings stand for the structures. The whole screen tested about 300,000 compounds, of which about 22,000 (7.3%) were called active. Not shown: some 2% with an inconclusive outcome. The entries come from a sample that favours actives as a whole. Values without a mark were called inactive. No stated cut-off is given here; in the data, active means activity score below about -60%; inconclusive means mostly about -28% to -61%; inactive means positive scores.

The nature of this experiment: Activators working through SNCA 5'UTR binding (MLPCN) (AID 1814). The following applies: alpha-synuclein 5'UTR reporter, activators screen; hits give low values; tested at 7.5 µM.
For `C/C(=N\NC(=O)c1ccccc1F)c1ccccn1`, the activity score is 83%.
Regarding `Cc1cc(C)c(C#N)c(SCC(=O)Nc2ccccc2)n1`, the activity score was -212% (active).
Take `O=C(Nc1cccc(O)c1)c1ccc(C(=O)c2ccccc2)o1`: the activity score is -120% (active).
As to `O=C(Nc1cc(C(F)(F)F)ccc1Cl)c1cc(C2CC2)on1`, the activity score is -77.3% (active).
The value for `COc1cccc(/C=N/Nc2cc(C)nc(-c3ccccc3O)n2)c1O` was 82.8%.
The result for `Cc1nc(-c2ccccc2)sc1C(=O)/C=C/c1ccccc1` reads -83.8% (active).
The value for `CCN1CCN(c2cc3nc(C)n(Cc4ccccc4)c(=O)c3cc2NC(=O)c2ccccc2F)CC1` was 65.1%; that for `CC(C)(C)C(=O)c1cnc(Nc2ccccc2)s1` was -123% (active).
On to `COc1ccc(Nc2nc(-c3ccccc3)cs2)cc1`, for which the activity score is -137% (active).
With `COc1ccc(C(=O)NC(=S)NC2CCCCC2)cc1`, the activity score was -137% (active).
As to `Cc1cc(NC(=O)COc2ccc(Cl)cc2Cl)n(CCC#N)n1`, the activity score was -122% (active).
Consider `O=C(c1noc2c1CCCC2)N1CCc2ccccc2C1`, for which the activity score was -165% (active).
The result for `Cc1cc(Br)ccc1NC(=S)NC1CCCC1` reads -66.7% (active).
The value for `Cc1ccc(NC(=O)Nc2ccc3oc(C)nc3c2)cc1` was -272% (active); that for `CN(C(=O)CSc1nnnn1-c1ccccc1)C1CCCCC1` was -63.1% (active).
The value for `O=C(Cn1cnc2c(cnn2-c2ccccc2)c1=O)NCc1ccccc1` was -148% (active); that for `COc1ccc(C(=O)Nc2ccc(C3(C#N)CCCC3)cc2)cc1OC` was -120% (active); that for `COc1ccc2ccccc2c1CNCc1ccccn1` was -104% (active).
As for `Cc1ccc(-c2csc(-c3cc(C)on3)n2)cc1`, the activity score was -149% (active).
The result for `O=C(Nc1ccc2c(c1)OCCO2)c1ccoc1` reads -84.8% (active).
On to `COc1ccc(N2C(=O)c3ccccc3NC2c2ccc(OC)c(CN3CCOCC3)c2)cc1` (configuration not stated), for which the activity score was -72.6% (active).
Consider `COC(=O)c1c(NC(=O)c2ccc(S(=O)(=O)N3CCOCC3)cc2)sc2c1CCN(C(C)C)C2`, for which the activity score is -85.3% (active).
Consider `O=C(Nc1ncccc1O)c1ccc(C(=O)c2ccccc2)cc1`, for which the activity score is -507% (active).
The result for `COc1ccc(C(=O)Nc2ccc(F)cc2F)cc1` reads -88.9% (active); that for `CCc1ccc(-c2cc(C(=O)NCc3ccco3)c3ccccc3n2)s1`, -123% (active); that for `O=c1[nH]c(/C=C/c2cccc(Br)c2)nc2ccccc12`, -125% (active).
As to `COc1ccc(C(=O)c2c3ccc([N+](=O)[O-])cc3[n+]([O-])n2CCCN)cc1`, the activity score is 63.1%.
Consider `O=S(=O)(c1ccc(Br)cc1)N1CCC(c2nc3ccccc3[nH]2)CC1`, for which the activity score was 78.3%.
On to `Cc1nn2c3cc(N4CCOCC4)ccc3nc2c2ccccc12`, for which the activity score was -149% (active).
`Cc1cccc(NC(=S)Nc2ccc(Br)cc2)c1`: the activity score was -106% (active).
`Oc1ccccc1-c1cc(-c2ccc(Cl)cc2)n[nH]1`: the activity score is -126% (active).
`CCC(=O)Nc1nc2ccccc2n1Cc1ccccc1C`: the activity score is 65.5%.
The value for `COc1ccc(NC(=O)ON=C2c3ccccc3-c3ccccc32)cc1` was -102% (active); that for `COCCN(C(=O)c1ccco1)c1nnc(-c2ccc(OC)cc2)s1` was -68.7% (active); that for `Cc1ccc(-c2nc3ccccc3[nH]2)cc1N` was -122% (active).
The value for `O=C(NCc1ccccn1)c1cc2ccccc2oc1=O` was -79.8% (active); that for `c1ccc(CCc2nc(-c3ccncc3)no2)cc1` was -99% (active); that for `Cc1c(C(=O)N2CCCc3ccccc32)sc2nc(-c3ccccc3)cn12` was -83.5% (active).
For `Cc1ccc(SCC(=O)c2cc(C)c(OC(=S)N(C)C)c(C)c2)cc1`, the activity score was -155% (active).
As to `COC(=O)c1sc(NC(=S)NC(=O)c2ccc(C)cc2)nc1C`, the activity score is -102% (active).
Regarding `CC1CCc2c(sc3nc4n(c(=O)c23)CCS4)C1` (configuration not stated), the activity score is -71.6% (active).
The result for `CCn1nccc1C(=O)Nc1ccc(Cl)c(Cl)c1` reads -89.2% (active).
The value for `Cc1cc(C(=O)NCCc2ccc(Cl)cc2)c(C)o1` was -131% (active); that for `CC(=O)Nc1ccc(NC(=O)COc2ccccc2C(=O)Nc2cccc(Cl)c2Cl)cc1` was 41.1%.
`CCCC1(C(=O)OC)NC(c2ccco2)C2C(=O)N(C)C(=O)C21` (configuration not stated): the activity score was 27.8%.
For `Cc1cccc(NC(=O)c2cccc(C(F)(F)F)c2)c1`, the activity score is -71.9% (active).
The value for `O=C(Cn1cc(C(=O)c2cccs2)c2ccccc21)NCc1cccs1` was -69.5% (active).
Regarding `O=C(NCCOc1cccnc1)c1ccc(OC2CCN(Cc3ccccn3)CC2)cc1`, the activity score was 95.3%.
The value for `C=C(C)C(=O)O[C@H]1C/C(C)=C\C(=O)/C=C(\C)[C@H](O)[C@@H]2OC(=O)C(=C)[C@@H]21` was -250% (active); that for `O=C(/C=C/c1ccc(Cl)cc1Cl)NCc1ccco1` was -119% (active).
The value for `CCN(CC)C(=O)CSc1ncnc2c1cnn2-c1ccccc1` was -129% (active).
With `COc1ccc(/C=C2\SC(=S)N(CCCC(=O)NC3CCCC3)C2=O)cc1OC`, the activity score was 83.7%.
The result for `Cc1cc(NC(=O)c2ccc(F)cc2)ccc1NC(=O)c1ccco1` reads -63.3% (active); that for `CCOc1ccc(/C=N/NC(N)=S)cc1`, -63.3% (active).
The result for `COc1cccc(NC(=S)C(C#N)=C2N(C)c3ccccc3N2C)c1` reads -86.1% (active); that for `Cc1c(N=Nc2ccc(N(C)C)cc2)c(=O)n(-c2ccccc2)n1C`, -101% (active); that for `O=C(N/N=C/c1ccc(Cl)c(Cl)c1)c1ccc2nc[nH]c2c1`, -191% (active).
Take `c1ccc(CCN2CN=C(Nc3nc4ccccc4o3)NC2)cc1`: the activity score is -174% (active).
Turning to `O=C(CSC(=S)N1CCCCC1)c1c(F)cccc1F`, the activity score was -175% (active).
On to `CC(=O)Nc1cccc(-c2cnc3ccccc3n2)c1`, for which the activity score is -207% (active).
In the case of `CCC(NC(=O)c1cc(COc2ccc(F)c(F)c2)on1)c1ccncc1` (configuration not stated), the activity score is -78.1% (active).
In the case of `c1ccc(CN=C2Nc3ccccc3CS2)nc1`, the activity score is -111% (active).
The result for `CSCCC(NC(=O)c1ccco1)C(=O)Nc1cc(C)ccn1` (configuration not stated) reads -130% (active); that for `CCOC(=O)c1c(C)[nH]c2c1-c1ccccc1C(=O)C2=O`, 99.5%; that for `C/C(=C\c1ccco1)CN1CCC(N2CCC(C(=O)N3CCOCC3)CC2)CC1`, -135% (active).
On to `CCOC(=O)c1cnc(-n2nc(C)cc2C)nc1NNc1cc(C)nc(-c2ccccc2)n1`, for which the activity score is 105%.
As to `Cc1cccc(C(=O)Nc2ccc(C(=O)/C=C/c3cccs3)cc2)c1`, the activity score was -92.4% (active).
As to `O=C(Cc1c(F)cccc1Cl)Nc1ncc([N+](=O)[O-])s1`, the activity score is -133% (active).
The value for `CSc1ccccc1OCc1cc(C(=O)N2C[C@H]3CC[C@H]2C3)no1` was -85.5% (active).
On to `CCN(CC)c1ccc(C(=O)c2cnc(/N=C/N(C)C)s2)cc1`, for which the activity score was -64.1% (active).
The result for `O=c1c2cc(-c3ccccc3)sc2nc2n1N=C(c1cccs1)CS2` reads -105% (active).
The result for `Cc1ccc(C(=O)NNc2ncnc3ccccc23)cc1` reads -131% (active); that for `CN(c1ccc2nc3ccccc3c(=O)n2n1)C1CCCCC1`, 119%.
The result for `CC(=O)Nc1ccc(/C=N/NC(=O)c2cccs2)cc1` reads -159% (active).
`Cc1nn(C(=O)c2ccoc2C)c(N)c1-c1ccccc1`: the activity score is -109% (active).
The value for `O=C(Nc1ccc2c(c1)CCC2)c1ccc(Br)s1` was -159% (active).
Regarding `Cc1ccsc1/C=C1\SC(N2CCOCC2)=NC1=O`, the activity score was -73% (active).
The result for `C=CCn1c(C)cc(C2=NNC(=NCC)SC2)c1C` reads 105%; that for `CC(C)(C)c1ccc(OC2=CS(=O)(=O)c3ccccc32)cc1`, -110% (active).
Consider `O=C(CSc1nc2ccccc2[nH]1)c1cccs1`, for which the activity score was -160% (active).
The result for `O=C(NC1CCCCCCC1)c1cccs1` reads -77.8% (active).
The value for `CCOC(=O)c1cnc(Nc2nc3ccccc3o2)nc1CSC(=S)N1CCCCC1` was -133% (active).
The result for `Fc1ccc2nc(Nc3nc4c(s3)CCCC4)sc2c1` reads -206% (active).
Consider `S=c1nc(C23CC4CC(CC(C4)C2)C3)nc2sccn12`, for which the activity score is -162% (active).
Turning to `O=C(c1cc(-c2ccccc2O)on1)N1CCCC1`, the activity score was -142% (active).
Turning to `O=C(Nn1c(SCc2ccc([N+](=O)[O-])cc2)nc2ccccc2c1=O)c1ccc(F)cc1`, the activity score is -81.2% (active).
The result for `O=C(c1cc(COc2c(F)cccc2F)on1)N1CCSCC1` reads -165% (active); that for `Cc1cc(O)c(NC(=O)c2ccc(C)c([N+](=O)[O-])c2)cc1C`, -110% (active).
`C/C(=C\C(=O)c1ccccc1)Nc1cccc(O)c1`: the activity score was -246% (active).
Take `Cc1cccc(OC(=O)c2sc3ncn(C)c(=O)c3c2C)c1`: the activity score was -210% (active).
The result for `Cc1c(C(=O)NC2CCCCC2)oc2ccccc12` reads -82.5% (active); that for `NS(=O)(=O)c1ccc(N=Nc2c(O)[nH]c3ccc(Br)cc23)cc1`, -119% (active); that for `COc1cc(NC(=S)N2CCCC(C)C2)c(OC)cc1Cl` (configuration not stated), -79% (active).
As to `CCOC(=O)c1cnc2[nH]c3ccccc3n2c1=O`, the activity score is -85.9% (active).
The result for `CCOC(=O)c1cc2cc(C)ccc2[nH]1` reads -132% (active); that for `COC(=O)Cc1[nH]n(-c2nc3ccccc3s2)c(=O)c1C(C)=Nc1ccc(OC)cc1`, 68.9%.
For `COC(=O)c1c(C)[nH]c(C(=O)/C=C/c2ccc(Cl)cc2)c1C`, the activity score is -131% (active).
Turning to `Nc1ccccc1/C=N\N=C/c1ccccc1N`, the activity score is -112% (active).
`S=c1[nH]nc(-c2cccnc2)n1/N=C/C(Cl)=C\c1ccccc1`: the activity score is -177% (active).
The result for `NC(=O)COc1ccc(C23CC4CC(CC(C4)C2)C3)cc1` reads -101% (active); that for `O=c1oc2ccccc2cc1-c1csc(Nc2ccc(O)cc2)n1`, -171% (active); that for `COc1cc2ccccc2cc1C(=O)Nc1nc(C)c(C(C)=O)s1`, -106% (active).

The record behind these values is PubChem BioAssay AID1814 (Broad Institute, 2009).
